Measured values as given in PubChem BioAssay (NCI).
This is part of a sample that, as a whole, favours compounds with a hit. Of some 83,000 tested, about 20% had one in any assay.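 Percent growth is the endpoint: 0 to 100 indicates growth inhibition (40 means 60% inhibition), 0 means no net growth, and negative values indicate cell death.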 Unmarked numbers belong to inactive results. The source made the active and inactive calls. How the source made its calls: active means growth percent below 10; inactive means the rest.

Each molecule was assayed on MCF7 breast (assay: NCI-60 one-dose screen, 48 h (100 = growth as untreated, 0 = no growth, -100 = all killed)). Conditions: 10 µM unless noted.

SMILES | growth
CN1C(=O)C2(SCC(C(=O)NCC(=O)OC(C)(C)C)N2C(=O)C2CCCCC2)c2ccccc21 (centres undefined) | 97.9%
COc1cc([C@@H]2c3cc4c(cc3C(OC3O[C@@H]5COC(C)O[C@H]5[C@H](O)[C@H]3O)C3COC(=O)[C@@H]32)OCO4)cc(OC)c1O (some centres undefined) | 22.4%
O=[N+]([O-])c1cccc(C2c3ccccc3Oc3ccccc32)c1 | 98.7%
O=c1cc(Cl)[nH]c(=O)[nH]1 | 92.5%
C=CCOc1ccc(/C(Cl)=N/N=C(\Cl)c2cc(OC)c(OC)c(OC)c2)cc1 | 42.8%
CN(C)c1ccc(/C=c2\s/c(=C\C(=O)C(C)(C)C)[nH]c2=O)cc1 | 86.7%
Cc1ccn2cc(Cc3cc(=O)oc4c3ccc3ccccc34)c(=O)nc2c1 | 93.8%
Clc1ccc(CN2COc3c(ccc4cccnc34)C2)cc1Cl | 12.6%
COc1ccccc1N1CCN(CC(O)COc2c(Br)c(Br)c(Br)c3c2OC(C)(C)C3)CC1 (centres undefined) | 26.8%
CCN(CC)CCNC(=O)c1c(C)[nH]c(/C=C2\C(=O)Nc3cc(NC(=O)NC(=O)c4ccc(OC)cc4F)ccc32)c1C | 58.3%
O=C(CSc1nnc(-c2ccc(Cl)cc2)o1)Nc1ccc(C(=O)/C=C/c2ccccc2)cc1 | 53.1%
Cn1c2ccccc2c2ssc(=S)c21 | 92.9%
CN(CCNCc1ccccn1)CCNCc1ccccn1 | 6.52% (active)
Cc1ccc2c(C3C(C#N)=C(N)Oc4cc5ccccc5cc43)cc(=O)oc2c1 (centres undefined) | 17.9%
CNCCCOc1c(Br)cc(CCNC(=O)/C(Cc2ccc(OC)c(Br)c2)=N/O)cc1Br | 19%
COC(OC)C1(c2ccccc2)NC(=O)NC1=O (centres undefined) | 104%
CC(C)(C)OC(=O)NCc1cccc(N=C=S)c1 | 29.5%
Cc1cc(-c2ccccc2)nc2ccccc12 | 65.1%
O=C(Cn1c2ccccc2c2ccncc21)N/N=C\c1ccc2ccccc2c1 | 11.7%
CC[C@H]1[C@@H]2C=C[C@@H]3[C@H]4C/C=C\C(=O)NCCC[C@@H]5NC(=O)/C(=C(O)/C=C/[C@@H]4C[C@@H]3[C@H]2C[C@H]1C)C5=O | 41.3%

SMILES | growth
COc1ccc(/C=C/C(=O)c2ccc(Oc3ncnc4ccccc34)cc2)cc1OC | 8.88% (active)
Cc1cc(N2CCOCC2)nc(N(CCNc2ccnc3cc(Cl)ccc23)Cc2ccco2)n1 | 40.6%
CC(C)(c1ccc(OCC(O)CNCc2ccco2)cc1)c1ccc(OCC(O)CNCc2ccco2)cc1 (centres undefined) | 85.4%
CCC1CN2C(=N1)c1ccccc1-c1cc(Cl)ccc12 (centres undefined) | 4.59% (active)
O=C(Nc1cccc(-n2ccc3c(NC(=O)c4ccccc4)nccc32)c1)c1cccc(C(F)(F)F)c1 | 19%
CCOc1ccc(-n2c(-c3cc(OC)c(OC)c(OC)c3)nnc2-c2ccc(OC)cc2N)cc1 | 40.6%
O=C(COc1ccc(Cl)cc1)N1CCN(Cc2ccc3c(c2)OCO3)CC1 | 103%
C=C1C(=O)O[C@H]2[C@H]1CC/C(COC(=O)c1cccc3ccccc13)=C\CC[C@@]1(C)O[C@@H]21 | -42.9% (active)
O=C(NNC(=O)c1ccc([N+](=O)[O-])cc1)c1ccc([N+](=O)[O-])cc1 | 90.4%
COc1ccc(-n2c(-c3ccc(NC(=O)CCCl)cc3)nnc2-c2cc(OC)c(OC)c(OC)c2)cc1 | 23.2%
N#Cc1c(N)nc2c(c1N)C(c1ccc(Cl)cc1)C1=C(CCCC1=O)N2c1sc2c(c1C#N)CCCC2 (centres undefined) | 99.7%
CS(=O)(=O)Nc1cccc(-c2ccc3ncnc(Nc4cncc(Cl)c4)c3c2)c1 | 15.6%
COc1cc(C(=O)NNC(=O)c2ccccc2O)cc(OC)c1OC | 92.2%
C=C1C(=O)O[C@H]2[C@H]1CC/C(COC(=O)c1cc(OC)c(OC)c(OC)c1)=C\CC[C@@]1(C)O[C@@H]21 | -16.5% (active)
CC(C)(CCN=C(N)Nc1ccccn1)c1ccc(C(F)(F)F)cc1 | -11.2% (active)
O=C(Nc1ccc(-n2cc(-c3ccncc3)c(-c3ccc(O)c(Cl)c3)n2)cc1)c1cc(Cl)cc(Cl)c1 | 33.3%
CCOc1ccccc1C(=O)N1CCN(c2cc(Cl)cc(Cl)c2)CC1 | 15.2%
COc1ccc(/C=N/C2=NNC(C)(c3ccccc3O)N2C(Cc2c[nH]c3ccccc23)C(=O)O)cc1 (centres undefined) | 13.1%
O=C(NCCNc1nccc(-c2c(-c3cccc(O)c3)nc3sccn23)n1)c1ccccc1O | 37%
